Experimental data taken from publication PMC7862700, “An all-to-all approach to the identification of sequence-specific readers for epigenetic DNA modifications on cytosine”.

What was measured:
Test in all cases: DAPPL (digital affinity profiling via proximity ligation, sequencing); 10 mM Tris-HCl pH 7.5, 50 mM NaCl, 1 mM DTT, 4% glycerol, room temperature, 30 min; GST-TFs on glutathione beads, 16-mer random dsDNA library, 0.1% formaldehyde crosslink after washing; high values mean tight binding
Conditions in all cases: protein: recombinant; tags: N-terminal GST; dsDNA, one strand shown
ELK1 = biological target: T1, ELK1 (Homo sapiens, UniProt P19419 1-428)
T1 sequence: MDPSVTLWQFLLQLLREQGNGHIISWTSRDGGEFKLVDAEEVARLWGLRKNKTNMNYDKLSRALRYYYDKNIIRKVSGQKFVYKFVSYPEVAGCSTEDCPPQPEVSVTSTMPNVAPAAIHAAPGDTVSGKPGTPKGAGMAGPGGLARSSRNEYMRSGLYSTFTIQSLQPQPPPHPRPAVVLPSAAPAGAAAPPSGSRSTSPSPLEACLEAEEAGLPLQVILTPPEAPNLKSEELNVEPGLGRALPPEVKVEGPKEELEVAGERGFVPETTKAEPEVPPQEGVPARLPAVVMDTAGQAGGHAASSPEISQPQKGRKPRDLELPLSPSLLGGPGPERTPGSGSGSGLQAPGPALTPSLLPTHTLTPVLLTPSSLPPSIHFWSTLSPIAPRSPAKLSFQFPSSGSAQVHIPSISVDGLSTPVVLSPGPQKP
Procedure, shortened: (§1)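 Human transcription factors fused to GST were expressed in yeast, captured on glutathione beads, given DNA barcodes and pooled with a GST-only negative control. Pools were incubated with 200 nmole of a 16-mer random double-stranded DNA library in Tris/NaCl/DTT/glycerol buffer at room temperature for 30 min. They were then washed, crosslinked with 0.1% formaldehyde, proximity-ligated (BsaI/T4 ligase, 1 h, 37 °C), PCR-amplified and sequenced on an Illumina NextSeq500. Binding signal is each 6-mer's read frequency for a factor divided by its frequency for the GST control.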

GABPA = biological target: T2, GABPA (Homo sapiens, UniProt Q06546 1-454)
T2 sequence: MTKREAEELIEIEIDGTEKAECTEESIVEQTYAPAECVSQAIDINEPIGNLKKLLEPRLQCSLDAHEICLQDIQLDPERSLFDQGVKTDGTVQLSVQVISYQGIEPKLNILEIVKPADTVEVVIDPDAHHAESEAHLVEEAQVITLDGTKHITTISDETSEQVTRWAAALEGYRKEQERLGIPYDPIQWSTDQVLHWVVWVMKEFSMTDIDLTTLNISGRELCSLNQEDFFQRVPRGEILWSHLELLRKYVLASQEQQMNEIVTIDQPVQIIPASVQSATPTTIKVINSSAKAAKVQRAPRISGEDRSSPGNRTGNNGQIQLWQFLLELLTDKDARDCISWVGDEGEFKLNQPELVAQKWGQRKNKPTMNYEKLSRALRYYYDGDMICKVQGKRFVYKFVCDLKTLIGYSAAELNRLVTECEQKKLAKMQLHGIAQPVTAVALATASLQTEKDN
Procedure, shortened: as §1

ERG = biological target: T3, ERG (Homo sapiens, UniProt P11308 1-479)
T3 sequence: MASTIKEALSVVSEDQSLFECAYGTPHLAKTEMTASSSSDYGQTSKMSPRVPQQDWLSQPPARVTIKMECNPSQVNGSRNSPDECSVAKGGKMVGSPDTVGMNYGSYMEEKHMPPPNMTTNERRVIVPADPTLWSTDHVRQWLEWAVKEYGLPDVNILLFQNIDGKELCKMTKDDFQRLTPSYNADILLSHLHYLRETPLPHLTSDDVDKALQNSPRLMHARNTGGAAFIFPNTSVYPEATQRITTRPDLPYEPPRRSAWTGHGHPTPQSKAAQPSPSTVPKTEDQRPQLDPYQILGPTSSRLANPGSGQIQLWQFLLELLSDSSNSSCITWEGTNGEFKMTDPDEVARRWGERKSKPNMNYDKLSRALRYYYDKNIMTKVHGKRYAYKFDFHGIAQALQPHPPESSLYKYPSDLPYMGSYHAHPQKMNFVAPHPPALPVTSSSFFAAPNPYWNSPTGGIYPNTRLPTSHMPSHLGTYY
Procedure, shortened: as §1

ELF1 = ELF1 (Homo sapiens, UniProt P32519 1-619)
Procedure, shortened: as §1

EHF = biological target: T4, EHF (Homo sapiens, UniProt Q9NZC4 1-300)
T4 sequence: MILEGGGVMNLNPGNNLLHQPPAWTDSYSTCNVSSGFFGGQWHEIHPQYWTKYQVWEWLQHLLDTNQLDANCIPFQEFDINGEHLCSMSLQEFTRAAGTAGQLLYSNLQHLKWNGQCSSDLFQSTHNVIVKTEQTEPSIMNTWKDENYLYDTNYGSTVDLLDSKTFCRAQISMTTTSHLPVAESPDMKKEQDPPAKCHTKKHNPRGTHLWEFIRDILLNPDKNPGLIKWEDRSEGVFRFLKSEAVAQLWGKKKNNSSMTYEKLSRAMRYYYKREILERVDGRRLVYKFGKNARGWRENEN
Procedure, shortened: as §1

SPIB = SPIB (Homo sapiens, UniProt Q01892 1-262)
Procedure, shortened: as §1

ELK3 = biological target: T5, ELK3 (Homo sapiens, UniProt P41970 1-407)
T5 sequence: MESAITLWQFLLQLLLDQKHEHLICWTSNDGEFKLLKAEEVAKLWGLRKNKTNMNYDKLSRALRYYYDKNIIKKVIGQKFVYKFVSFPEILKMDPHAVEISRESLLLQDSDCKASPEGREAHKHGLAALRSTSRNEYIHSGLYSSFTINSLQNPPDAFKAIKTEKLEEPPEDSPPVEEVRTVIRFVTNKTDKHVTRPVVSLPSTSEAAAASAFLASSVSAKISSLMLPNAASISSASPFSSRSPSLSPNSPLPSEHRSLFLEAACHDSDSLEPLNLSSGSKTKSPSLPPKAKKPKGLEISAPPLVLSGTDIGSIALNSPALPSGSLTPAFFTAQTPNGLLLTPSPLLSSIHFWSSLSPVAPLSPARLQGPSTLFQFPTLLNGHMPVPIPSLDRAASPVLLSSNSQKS
Procedure, shortened: as §1

FEV = biological target: T6, FEV (Homo sapiens, UniProt Q99581 1-238)
T6 sequence: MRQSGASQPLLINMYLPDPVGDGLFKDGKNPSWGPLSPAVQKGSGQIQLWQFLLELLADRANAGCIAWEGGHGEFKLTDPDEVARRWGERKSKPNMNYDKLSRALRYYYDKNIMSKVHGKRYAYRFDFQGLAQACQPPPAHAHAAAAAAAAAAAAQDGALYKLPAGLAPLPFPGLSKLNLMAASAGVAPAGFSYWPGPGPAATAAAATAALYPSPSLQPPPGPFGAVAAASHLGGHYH
Procedure, shortened: as §1

ETV5 = ETV5 (Homo sapiens, UniProt P41161 1-510)
Procedure, shortened: as §1

ELF4 = ELF4 (Homo sapiens, UniProt Q99607 1-663)
Procedure, shortened: as §1

ELF3 = biological target: T7, ELF3 (Homo sapiens, UniProt P78545 1-371)
T7 sequence: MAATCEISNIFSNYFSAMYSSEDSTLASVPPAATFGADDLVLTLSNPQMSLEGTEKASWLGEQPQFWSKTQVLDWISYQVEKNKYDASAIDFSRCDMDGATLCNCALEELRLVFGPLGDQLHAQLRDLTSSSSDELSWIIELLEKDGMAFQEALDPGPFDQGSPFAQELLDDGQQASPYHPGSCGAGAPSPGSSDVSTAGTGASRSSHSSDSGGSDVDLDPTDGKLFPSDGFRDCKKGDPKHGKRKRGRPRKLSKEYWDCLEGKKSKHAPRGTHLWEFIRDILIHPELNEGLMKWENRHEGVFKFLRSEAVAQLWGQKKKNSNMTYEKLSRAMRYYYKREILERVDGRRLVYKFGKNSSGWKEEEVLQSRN
Procedure, shortened: as §1

ETV1 = ETV1 (Homo sapiens, UniProt P50549 1-477)
Procedure, shortened: as §1

ERF = biological target: T8, ERF (Homo sapiens, UniProt P50548 1-548)
T8 sequence: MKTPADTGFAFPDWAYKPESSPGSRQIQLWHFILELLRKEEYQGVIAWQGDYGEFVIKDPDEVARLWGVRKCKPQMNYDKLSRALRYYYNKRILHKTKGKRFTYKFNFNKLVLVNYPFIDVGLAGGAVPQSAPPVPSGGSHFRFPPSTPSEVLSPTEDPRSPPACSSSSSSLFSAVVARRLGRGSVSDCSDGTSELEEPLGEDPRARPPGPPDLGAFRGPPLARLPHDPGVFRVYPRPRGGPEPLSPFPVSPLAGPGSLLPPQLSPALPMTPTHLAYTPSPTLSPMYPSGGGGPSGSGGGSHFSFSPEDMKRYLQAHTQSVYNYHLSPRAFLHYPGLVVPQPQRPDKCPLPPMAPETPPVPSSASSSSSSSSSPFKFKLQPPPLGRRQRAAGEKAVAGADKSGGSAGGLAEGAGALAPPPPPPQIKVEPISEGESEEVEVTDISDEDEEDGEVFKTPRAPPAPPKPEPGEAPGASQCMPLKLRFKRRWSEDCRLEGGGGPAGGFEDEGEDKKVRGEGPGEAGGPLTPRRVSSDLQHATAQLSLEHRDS
Procedure, shortened: as §1

ETV3L = biological target: T9, ETV3L (Homo sapiens, UniProt Q6ZN32 1-361)
T9 sequence: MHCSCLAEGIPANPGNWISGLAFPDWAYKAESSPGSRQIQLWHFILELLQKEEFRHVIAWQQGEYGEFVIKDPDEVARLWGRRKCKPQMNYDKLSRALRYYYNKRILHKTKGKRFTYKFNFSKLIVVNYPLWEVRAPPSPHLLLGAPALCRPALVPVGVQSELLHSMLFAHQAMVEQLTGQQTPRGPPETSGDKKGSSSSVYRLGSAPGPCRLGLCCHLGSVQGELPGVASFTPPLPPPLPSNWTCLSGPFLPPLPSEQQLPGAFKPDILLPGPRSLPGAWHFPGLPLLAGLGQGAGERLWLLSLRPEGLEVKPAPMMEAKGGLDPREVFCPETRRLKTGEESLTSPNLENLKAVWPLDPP
Procedure, shortened: as §1

ETS2 = biological target: T10, ETS2 (Homo sapiens, UniProt P15036 1-469)
T10 sequence: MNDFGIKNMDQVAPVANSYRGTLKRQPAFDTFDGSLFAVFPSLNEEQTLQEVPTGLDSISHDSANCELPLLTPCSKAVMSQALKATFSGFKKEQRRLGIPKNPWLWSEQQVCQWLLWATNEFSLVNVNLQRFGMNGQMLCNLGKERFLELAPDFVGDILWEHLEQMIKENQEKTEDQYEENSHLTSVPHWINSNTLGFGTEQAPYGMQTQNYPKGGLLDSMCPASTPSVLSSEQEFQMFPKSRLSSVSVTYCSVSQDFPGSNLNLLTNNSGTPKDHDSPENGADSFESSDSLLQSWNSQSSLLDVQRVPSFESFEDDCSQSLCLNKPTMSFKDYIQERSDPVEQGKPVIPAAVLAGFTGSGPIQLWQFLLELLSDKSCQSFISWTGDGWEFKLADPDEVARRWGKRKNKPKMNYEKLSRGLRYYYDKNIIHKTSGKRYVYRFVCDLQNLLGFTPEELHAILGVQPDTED
Procedure, shortened: as §1

SPDEF = biological target: T11, SPDEF (Homo sapiens, UniProt O95238 1-335)
T11 sequence: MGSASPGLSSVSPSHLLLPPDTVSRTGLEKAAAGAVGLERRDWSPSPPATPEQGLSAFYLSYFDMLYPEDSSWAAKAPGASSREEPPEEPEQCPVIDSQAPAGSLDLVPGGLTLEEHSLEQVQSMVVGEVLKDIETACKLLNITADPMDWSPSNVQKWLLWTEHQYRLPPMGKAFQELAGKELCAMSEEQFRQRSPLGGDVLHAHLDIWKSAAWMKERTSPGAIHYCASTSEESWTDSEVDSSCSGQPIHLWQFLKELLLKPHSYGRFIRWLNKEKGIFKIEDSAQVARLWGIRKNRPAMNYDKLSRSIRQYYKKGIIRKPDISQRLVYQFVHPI
Procedure, shortened: as §1

ETV7 = biological target: T12, ETV7 (Homo sapiens, UniProt Q9Y603 1-341)
T12 sequence: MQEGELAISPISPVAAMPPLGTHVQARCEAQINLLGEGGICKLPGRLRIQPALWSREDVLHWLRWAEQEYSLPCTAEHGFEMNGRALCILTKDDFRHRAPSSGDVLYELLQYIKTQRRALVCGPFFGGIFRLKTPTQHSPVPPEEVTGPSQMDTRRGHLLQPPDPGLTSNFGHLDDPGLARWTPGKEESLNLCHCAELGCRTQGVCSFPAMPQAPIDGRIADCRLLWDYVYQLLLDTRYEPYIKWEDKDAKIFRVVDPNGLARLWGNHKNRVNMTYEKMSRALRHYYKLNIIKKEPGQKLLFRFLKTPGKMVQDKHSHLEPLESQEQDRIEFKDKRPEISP
Procedure, shortened: as §1

ETV3 = biological target: T13, ETV3 (Homo sapiens, UniProt P41162-2 1-143)
T13 sequence: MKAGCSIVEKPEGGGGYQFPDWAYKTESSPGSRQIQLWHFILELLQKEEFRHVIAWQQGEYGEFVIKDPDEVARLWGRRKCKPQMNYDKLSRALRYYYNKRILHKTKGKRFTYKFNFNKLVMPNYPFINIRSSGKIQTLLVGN
Procedure, shortened: as §1

ETV6 = ETV6 (Homo sapiens, UniProt P41212 1-452)
Procedure, shortened: as §1

Sequence of ETV6 (P41212 whole entry): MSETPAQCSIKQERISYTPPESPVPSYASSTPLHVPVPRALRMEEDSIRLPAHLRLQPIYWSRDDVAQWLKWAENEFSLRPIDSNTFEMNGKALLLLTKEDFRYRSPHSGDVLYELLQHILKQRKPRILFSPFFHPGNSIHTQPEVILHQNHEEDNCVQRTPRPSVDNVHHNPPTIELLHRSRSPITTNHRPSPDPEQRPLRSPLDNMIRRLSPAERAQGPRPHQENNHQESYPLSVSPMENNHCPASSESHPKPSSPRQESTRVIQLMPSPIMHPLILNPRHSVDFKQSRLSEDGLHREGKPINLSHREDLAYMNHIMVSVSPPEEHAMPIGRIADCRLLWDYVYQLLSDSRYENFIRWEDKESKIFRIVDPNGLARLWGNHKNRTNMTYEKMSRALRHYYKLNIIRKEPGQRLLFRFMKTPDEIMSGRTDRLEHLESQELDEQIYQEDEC
Sequence of ETV5 (P41161 whole entry): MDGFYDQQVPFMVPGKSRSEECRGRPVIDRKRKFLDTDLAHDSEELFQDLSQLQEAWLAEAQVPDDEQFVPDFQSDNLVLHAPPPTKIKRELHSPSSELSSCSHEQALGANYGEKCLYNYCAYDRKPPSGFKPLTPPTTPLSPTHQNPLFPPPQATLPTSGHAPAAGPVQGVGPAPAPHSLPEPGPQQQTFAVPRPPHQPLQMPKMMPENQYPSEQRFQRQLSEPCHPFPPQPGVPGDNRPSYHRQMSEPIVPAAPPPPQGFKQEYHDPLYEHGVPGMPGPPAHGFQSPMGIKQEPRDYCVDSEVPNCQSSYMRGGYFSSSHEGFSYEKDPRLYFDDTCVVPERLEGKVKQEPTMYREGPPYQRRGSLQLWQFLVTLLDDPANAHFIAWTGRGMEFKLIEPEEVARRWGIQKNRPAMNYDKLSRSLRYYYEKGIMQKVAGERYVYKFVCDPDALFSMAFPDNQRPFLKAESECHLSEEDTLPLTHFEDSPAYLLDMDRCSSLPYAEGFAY
Sequence of ELF4 (Q99607 whole entry): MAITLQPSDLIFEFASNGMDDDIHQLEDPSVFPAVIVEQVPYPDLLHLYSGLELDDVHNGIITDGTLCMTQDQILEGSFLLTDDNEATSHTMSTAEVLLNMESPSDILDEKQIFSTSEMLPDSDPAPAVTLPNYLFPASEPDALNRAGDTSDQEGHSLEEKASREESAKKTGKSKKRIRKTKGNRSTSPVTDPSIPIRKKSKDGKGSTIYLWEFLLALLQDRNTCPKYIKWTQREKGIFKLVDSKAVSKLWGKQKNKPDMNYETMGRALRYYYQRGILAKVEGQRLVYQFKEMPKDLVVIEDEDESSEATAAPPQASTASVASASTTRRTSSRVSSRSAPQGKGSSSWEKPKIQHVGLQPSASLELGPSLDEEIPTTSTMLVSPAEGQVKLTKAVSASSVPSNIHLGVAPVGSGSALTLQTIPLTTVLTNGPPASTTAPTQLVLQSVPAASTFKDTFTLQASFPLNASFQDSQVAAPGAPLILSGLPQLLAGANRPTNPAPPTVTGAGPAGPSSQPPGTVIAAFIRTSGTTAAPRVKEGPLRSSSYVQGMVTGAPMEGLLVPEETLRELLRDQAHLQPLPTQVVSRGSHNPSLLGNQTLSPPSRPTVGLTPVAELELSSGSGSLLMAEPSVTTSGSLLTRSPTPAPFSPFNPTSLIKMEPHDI
Sequence of SPIB (Q01892 whole entry): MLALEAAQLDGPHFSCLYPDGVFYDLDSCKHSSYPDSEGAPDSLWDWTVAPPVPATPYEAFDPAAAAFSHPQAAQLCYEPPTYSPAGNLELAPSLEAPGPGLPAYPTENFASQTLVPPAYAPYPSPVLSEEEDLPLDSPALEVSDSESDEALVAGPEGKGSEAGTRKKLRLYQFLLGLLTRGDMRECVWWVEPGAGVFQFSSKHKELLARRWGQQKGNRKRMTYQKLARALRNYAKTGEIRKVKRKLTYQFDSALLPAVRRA
Sequence of ETV1 (P50549 whole entry): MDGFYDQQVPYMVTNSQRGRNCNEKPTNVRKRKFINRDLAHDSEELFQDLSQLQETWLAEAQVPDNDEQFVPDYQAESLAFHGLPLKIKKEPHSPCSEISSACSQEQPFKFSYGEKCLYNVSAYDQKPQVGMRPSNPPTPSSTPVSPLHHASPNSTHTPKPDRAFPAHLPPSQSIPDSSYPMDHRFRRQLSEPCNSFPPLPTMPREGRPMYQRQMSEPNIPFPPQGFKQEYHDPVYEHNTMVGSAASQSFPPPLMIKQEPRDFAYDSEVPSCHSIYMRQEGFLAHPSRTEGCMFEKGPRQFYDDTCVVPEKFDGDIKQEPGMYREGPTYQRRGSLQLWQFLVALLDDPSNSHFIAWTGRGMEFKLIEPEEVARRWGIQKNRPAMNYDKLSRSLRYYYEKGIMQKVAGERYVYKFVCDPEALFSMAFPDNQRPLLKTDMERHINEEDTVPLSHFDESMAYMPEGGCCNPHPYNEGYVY
Sequence of ELF1 (P32519 whole entry): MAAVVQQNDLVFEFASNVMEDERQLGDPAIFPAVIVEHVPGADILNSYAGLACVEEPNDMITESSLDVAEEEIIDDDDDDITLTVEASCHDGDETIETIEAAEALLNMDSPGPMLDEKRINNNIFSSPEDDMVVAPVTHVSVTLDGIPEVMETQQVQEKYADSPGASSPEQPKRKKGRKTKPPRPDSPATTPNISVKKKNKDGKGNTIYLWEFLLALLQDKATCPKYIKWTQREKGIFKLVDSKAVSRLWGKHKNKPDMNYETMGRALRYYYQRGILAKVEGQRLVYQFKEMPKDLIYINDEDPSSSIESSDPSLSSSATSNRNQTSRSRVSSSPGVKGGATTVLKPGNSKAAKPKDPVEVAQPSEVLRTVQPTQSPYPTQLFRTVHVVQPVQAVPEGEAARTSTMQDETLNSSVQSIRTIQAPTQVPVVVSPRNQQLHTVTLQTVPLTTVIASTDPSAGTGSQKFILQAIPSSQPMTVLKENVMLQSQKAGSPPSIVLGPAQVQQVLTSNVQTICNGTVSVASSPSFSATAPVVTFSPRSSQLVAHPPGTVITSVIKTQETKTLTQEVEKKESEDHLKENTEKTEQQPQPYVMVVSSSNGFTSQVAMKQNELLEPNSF

GACCGG
binding signal (ELK1): 1.11 fold enrichment (6-mer frequency, TF over GST control) | binding signal (GABPA): 1.02 fold enrichment (6-mer frequency, TF over GST control) | binding signal (ERG): 1.31 fold enrichment (6-mer frequency, TF over GST control) | binding signal (ELF1): 1 fold enrichment (6-mer frequency, TF over GST control) | binding signal (EHF): 1.06 fold enrichment (6-mer frequency, TF over GST control) | binding signal (SPIB): 1.07 fold enrichment (6-mer frequency, TF over GST control) | binding signal (ELK3): 1.23 fold enrichment (6-mer frequency, TF over GST control) | binding signal (FEV): 2.09 fold enrichment (6-mer frequency, TF over GST control) | binding signal (ETV5): 1.12 fold enrichment (6-mer frequency, TF over GST control) | binding signal (ELF4): 1.03 fold enrichment (6-mer frequency, TF over GST control) | binding signal (ELF3): 1.14 fold enrichment (6-mer frequency, TF over GST control) | binding signal (ETV1): 1.21 fold enrichment (6-mer frequency, TF over GST control) | binding signal (ERF): 1.06 fold enrichment (6-mer frequency, TF over GST control) | binding signal (ETV3L): 1.08 fold enrichment (6-mer frequency, TF over GST control) | binding signal (ETS2): 1.07 fold enrichment (6-mer frequency, TF over GST control) | binding signal (SPDEF): 1.19 fold enrichment (6-mer frequency, TF over GST control) | binding signal (ETV7): 1.06 fold enrichment (6-mer frequency, TF over GST control) | binding signal (ETV3): 1.09 fold enrichment (6-mer frequency, TF over GST control) | binding signal (ETV6): 1.03 fold enrichment (6-mer frequency, TF over GST control)
